Reference: PubChem BioAssay (NCI)
Compounds without any hit were thinned out: in the full panel of roughly 79,000, 15% have a hit. No stated cut-off is given here; in the data, active means growth inhibition above about 70%; inactive means the rest.

Legend:
[1] = NCI Yeast Anticancer Drug Screen. Data for the rad50 strain (AID 155);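 further: 0% = growth of vehicle-only cultures of the same strain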; settings: S. cerevisiae rad50 strain growth inhibition; at 50.0 µM; hits give high values
Procedure, shortened: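 Inhibition values express reduced yeast growth in compound-treated cultures relative to vehicle-treated controls.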

[2] = NCI Yeast Anticancer Drug Screen. Data for the mec2-1 strain (AID 157); settings: S. cerevisiae mec2-1 strain, at 50.0 µM, hits give high values
Procedure, shortened: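 Test agents were screened against the mec2-1 yeast strain, with defined DNA repair or cell cycle alteration. Growth was scored as inhibition against vehicle-only controls.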

[3] = NCI Yeast Anticancer Drug Screen. Data for the sgs1 mgt1 strain (AID 161);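 further: 0% = growth of cultures given vehicle only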; settings: S. cerevisiae sgs1 mgt1 strain, at 50.0 µM, hits give high values
Procedure, shortened: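 Mutant yeast exposed to compound; growth scored against vehicle-only wells.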

[4] = NCI Yeast Anticancer Drug Screen. Data for the cln2 rad14 strain (AID 165);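 further: 0% = growth equal to vehicle treated cultures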; settings: S. cerevisiae cln2 rad14 strain, at 50.0 µM, hits give high values
Procedure, shortened: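 Growth of compound-exposed yeast (cln2 rad14 genotype) measured and expressed as inhibition relative to vehicle.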

[5] = NCI Yeast Anticancer Drug Screen. Data for the bub3 strain (AID 167); settings: S. cerevisiae bub3 mutant strain, at 50.0 µM, hits give high values
Procedure, shortened: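 Steps: expose the mutant yeast strain to compound; grow alongside vehicle-treated cultures; measure growth; express inhibition against the vehicle cultures.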

[6] = NCI Yeast Anticancer Drug Screen. Data for the mlh1 rad18 strain (AID 175); settings: S. cerevisiae mlh1 rad18 strain growth inhibition; at 50.0 µM; hits give high values
Procedure, shortened: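 In this whole-cell yeast screen, a strain with altered DNA damage repair is challenged with compound, and its growth is measured against matched vehicle-treated controls.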

Measured: growth inhibition

OC(c1ccccc1)C(Cl)c1ccccc1 (stereo unspecified)
inactive: [1] 1% | [2] -2.25% | [3] 1.9% | [4] -13.8% | [5] -19.3% | [6] 19.8%

O=C1C=C2CCCCCCCC(C1)C2 (stereo unspecified)
inactive: [1] 11.8% | [2] 1.1% | [3] 2.25% | [4] -1.75% | [5] -1.15% | [6] 3.2%

NC(=O)C1C2C=CC(O2)C1C(=O)O (stereo unspecified)
inactive: [1] -26.6% | [2] -12.9% | [3] -10.3% | [4] -23.6% | [5] -1.9% | [6] 5.4%

COc1ccccc1/C(=N\OCCC(=O)O)c1cccs1
inactive: [1] 2.15% | [2] -0.95% | [3] 5.95% | [4] 0.65% | [5] -1.25% | [6] -51.1%

O=C(Cc1nc2ccc(C(=O)c3ccccc3)cc2[nH]c1=O)C(=O)Nc1nc2ccccc2[nH]1
inactive: [1] -23.1% | [2] 19.3% | [3] -4.05% | [4] -17.9% | [5] -4.25% | [6] 9.5%

O=S(CCCl)c1ccccc1 (stereo unspecified)
inactive: [1] -8.3% | [2] -13.2% | [3] 3.35% | [4] 10.4% | [5] -7.05% | [6] 4.9%

COc1cccc(C=Nc2cc(C)ccn2)c1O.COc1cccc(C=Nc2cc(C)ccn2)c1O.[Cu]
inactive: [1] 3.45% | [2] -7.75% | [3] 9.75% | [4] 14.2% | [5] -11.6% | [6] 38.6%

CCc1cccc(C(C)CC)c1N=C(NC(=O)c1ccccc1C(=O)NC(=Nc1c(CC)cccc1C(C)CC)SC)SC (stereo unspecified)
inactive: [1] -0.7% | [2] -3.15% | [3] 5.3% | [4] 6.3% | [5] 15.1% | [6] -5.15%

Nc1nc(N)nc(Cc2ccccc2)n1
inactive: [1] -24.4% | [2] -3.45% | [3] -17.9% | [4] -58.4% | [5] -15% | [6] -57.9%

CCCCCCSc1ccc([N+](=O)[O-])cc1[N+](=O)[O-]
inactive: [1] 4.95% | [2] -6% | [3] -10.6% | [4] -6.8% | [5] 24.9% | [6] -21.1%

Cc1ncc(CO)c(/C=N\Nc2ccc([N+](=O)[O-])cc2[N+](=O)[O-])c1O
inactive: [1] -21.4% | [2] 19.2% | [3] 9.7% | [4] -17.7% | [5] 11.3% | [6] 13.9%

c1cc(CSSCc2ccncc2)ccn1
inactive: [1] -15% | [2] 3.15% | [3] -19.1% | [4] -13.2% | [5] -27.6% | [6] 4.75%

CN(C)C1=NC(NCc2ccccc2)(N(C)C)OC(N(C)C)=N1 (stereo unspecified)
inactive: [1] 1.95% | [2] 4.9% | [3] 0.55% | [4] 8.7% | [5] 13.7% | [6] 15.5%

Cc1ccc(N(C)c2cc(=O)n(C)c(=O)[nH]2)cc1C
inactive: [1] 14.4% | [2] 16.2% | [3] 10.3% | [4] 28.3% | [5] 12.4% | [6] 14.4%

CC(=O)OCC1OC(n2nnc3c(=O)n(C)c(=O)[nH]c32)C(OC(C)=O)C(OC(C)=O)C1OC(C)=O (stereo unspecified)
inactive: [1] 9.45% | [2] 16.1% | [3] 13.8% | [4] 4% | [5] 8.9% | [6] 29.4%

CCCCSCCC(=O)O
inactive: [1] 18.4% | [2] -3.05% | [3] -22.2% | [4] 3.95% | [5] 5.95% | [6] 5.85%

CC1=C(C(=O)O)C(C)CC(=O)N1 (stereo unspecified)
inactive: [1] 5.15% | [2] -3.4% | [3] -8.25% | [4] -12.4% | [5] 1.2% | [6] 7.9%

CC1CCCC1N (stereo unspecified)
inactive: [1] -13.7% | [2] -12.5% | [3] -24.5% | [4] -27.1% | [5] -5.85% | [6] -7.5%

O=P12N(CCN1c1ccccc1)CCN2c1ccccc1
inactive: [1] -26.4% | [2] -34.1% | [3] -13.8% | [4] 19.6% | [5] 10.2% | [6] -25.5%

CNC(=O)C(c1ccccc1)C(O)c1ccccc1 (stereo unspecified)
inactive: [1] 10.8% | [2] -3.7% | [3] -11.4% | [4] 10.4% | [5] -0.15% | [6] -10.5%

CCCCCCCSCC(O)COC(c1ccccc1)(c1ccccc1)c1ccccc1 (stereo unspecified)
inactive: [1] -17.5% | [2] -28.6% | [3] -29.6% | [4] -20% | [5] -21.5% | [6] -20.6%
